Screening results from PubChem.
APEX1 inh: inhibitors of human APE1 endonuclease. 0.35% of 350,000 active. Potency, µM (doses to about 65.8 µM), actives largely listed as inhibitors. P27695. recombinant APE1, TAMRA/BHQ-2 abasic DNA cleavage fluorescence; further: nearly all actives have a fitted effect of over 55% in size
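Substrate: short duplex with […] THF abasic site, 5'-TAMRA and 3'-BHQ-2, 50 nM final. APE1 at 0.75 nM, preincubated 15 min RT with compound. Fluorescence increase from first to third read measured activity.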
L3MBTL1 block: blocks human L3MBTL1. AlphaScreen L3MBTL1–H3K9me1 peptide binding. Potency, µM (top dose mostly 57.1 µM), most hits filed as inhibitors. 0.66% of 230,000 active; further: nearly all actives have a fitted effect of over 60% in size
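L3MBTL1 50 nM + b-AHA-H3(1-15)K9me1 75 nM, 30 min RT; compound added, 30 min RT; streptavidin donor/Ni-chelate acceptor beads 10 ug/mL each final, 30 min RT dark; AlphaScreen read.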
WRN helicase inh-1: WRN helicase (human) inhibition; Q14191; WRN helicase unwinding, fluorescent forked duplex, kinetic; Potency, µM (highest dose often 114 µM), most hits filed as inhibitors; 0.46% of 360,000 active; further: nearly all actives have a fitted effect of over 55% in size
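WRN at 20 nM final preincubated with compound 15 min at room temperature; reaction started with 100 nM fluorophore/quencher forked duplex oligonucleotide and 2 mM ATP final. Unwinding followed kinetically by red fluorescence (ex 525, em 598 nm).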
BLM helicase inh-1: blocks DNA unwinding by human BLM helicase | P54132 | recombinant BLM DNA unwinding, fluorescence dequenching | Potency, µM (series often up to 56.1 µM), most hits filed as inhibitors | 0.2% of 350,000 active | AID 2528; further: nearly all actives have a fitted effect of over 35% in size
Target sequence (P54132 whole entry, looked up): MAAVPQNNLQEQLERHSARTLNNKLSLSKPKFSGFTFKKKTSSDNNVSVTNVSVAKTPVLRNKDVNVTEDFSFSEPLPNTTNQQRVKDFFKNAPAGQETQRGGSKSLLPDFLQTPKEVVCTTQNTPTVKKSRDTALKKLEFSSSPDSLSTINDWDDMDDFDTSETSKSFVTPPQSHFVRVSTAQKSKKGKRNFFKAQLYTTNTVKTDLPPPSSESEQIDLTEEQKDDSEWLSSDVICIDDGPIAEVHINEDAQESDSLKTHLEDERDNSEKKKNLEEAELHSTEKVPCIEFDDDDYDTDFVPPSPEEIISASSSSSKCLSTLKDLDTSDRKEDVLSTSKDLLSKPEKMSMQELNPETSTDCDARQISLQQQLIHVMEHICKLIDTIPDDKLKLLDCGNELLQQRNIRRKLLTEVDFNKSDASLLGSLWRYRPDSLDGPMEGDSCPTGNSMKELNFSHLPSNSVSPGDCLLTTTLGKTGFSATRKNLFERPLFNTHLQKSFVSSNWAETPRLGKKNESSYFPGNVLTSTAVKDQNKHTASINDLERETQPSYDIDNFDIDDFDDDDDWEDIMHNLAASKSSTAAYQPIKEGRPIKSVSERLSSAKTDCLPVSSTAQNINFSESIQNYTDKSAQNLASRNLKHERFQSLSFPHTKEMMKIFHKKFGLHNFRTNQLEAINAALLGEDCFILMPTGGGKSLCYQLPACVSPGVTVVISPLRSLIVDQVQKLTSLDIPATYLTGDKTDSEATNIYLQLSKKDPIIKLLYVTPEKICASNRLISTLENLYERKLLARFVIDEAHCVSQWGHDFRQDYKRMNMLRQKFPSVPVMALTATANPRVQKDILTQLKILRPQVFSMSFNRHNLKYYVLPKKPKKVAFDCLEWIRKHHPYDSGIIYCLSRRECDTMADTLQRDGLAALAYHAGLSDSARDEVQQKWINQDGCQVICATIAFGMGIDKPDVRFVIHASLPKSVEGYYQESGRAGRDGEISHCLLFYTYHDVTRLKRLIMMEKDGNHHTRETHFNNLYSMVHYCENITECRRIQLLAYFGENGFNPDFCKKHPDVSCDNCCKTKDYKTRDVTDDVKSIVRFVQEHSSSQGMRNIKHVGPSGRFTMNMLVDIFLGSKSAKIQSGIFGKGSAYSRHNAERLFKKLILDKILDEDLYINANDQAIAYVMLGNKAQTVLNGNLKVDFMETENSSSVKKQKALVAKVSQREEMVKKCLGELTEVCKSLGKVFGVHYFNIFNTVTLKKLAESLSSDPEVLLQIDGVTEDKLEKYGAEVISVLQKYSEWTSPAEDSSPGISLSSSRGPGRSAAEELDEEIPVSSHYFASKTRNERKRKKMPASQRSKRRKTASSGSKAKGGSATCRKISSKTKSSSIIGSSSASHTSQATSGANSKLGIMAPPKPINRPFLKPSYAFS
RECQ1 inh: blocks DNA unwinding by human RECQ1. P46063. RECQ1 DNA unwinding, red fluorescence kinetic read. Potency, µM (top dose mostly 57.3 µM), usual class: inhibitors. 0.54% of 240,000 active. AID 2549; further: nearly all actives have a fitted effect of over 30% in size
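RECQ1T1 50 nM; forked duplex (20 bp + 30-nt ss tails) 200 nM, ATP 2 mM final; pH 8.0, 2 mM MgCl2, 2.5 ug/ml poly(dI-dC); 15 min compound preincubation; discontinuous kinetic read over 2 h at RT.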
WRN helicase inh-2: WRN helicase inhibition, cherry-pick retest; shares compounds with WRN helicase inh-1; WRN helicase DNA unwinding, fluorescence kinetic; Potency, µM (doses to about 57.1 µM), actives largely listed as inhibitors; 63% of 610 active; AID 720497; further: nearly all actives have a fitted effect of over 65% in size
TO displacement: binds DNA, flagged in WRN inhibitor counterscreen | 10% of 610 active | AID 720499 | Potency, µM (series often up to 57.1 µM), actives largely listed as inhibitors | thiazole orange DNA binding displacement, fluorescence | shares compounds with WRN helicase inh-1;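 further: drop in dye fluorescence marks compound binding to DNA; nearly all actives have a fitted effect of over 60% in size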
BLM helicase inh-2: BLM helicase inhibition, WRN selectivity check | Potency, µM (titrated, usually from 57.1 µM), actives largely listed as inhibitors | 60% of 610 active | Recombinant BLM helicase DNA unwinding, red fluorescence | shares compounds with WRN helicase inh-1 | AID 720503; further: nearly all actives have a fitted effect of over 60% in size
Each line names hits and unclear results; the compound was inactive in the other large screens (follow-up assays come after a bar, where shown). This is a sample that favours compounds with a hit; in the whole collection about 0.92% have one here. The call rests on the fitted dose curve; in most records, active means well fitted curve in the direction sought with a large enough effect; inconclusive means small, poorly fitted or top-dose-only effect, or another doubt; inactive means no such curve, though single readings can be large; an effect the other way counts as inactive or inconclusive.

Nc1nc(N)c(N=Nc2ccc(S(N)(=O)=O)cc2)c(=O)[nH]1	none
CCCN1CCC(=O)N(C(CSc2ccc(C)cc2)CC(C)C)CC1 (stereo unspecified)	none (no result: L3MBTL1 block, WRN helicase inh-1)
CCn1c(SCC(=O)c2ccc3c(c2)Cc2ccccc2-3)nnc1-c1ccc(N)cc1	none
CC1(C)C2CC[C@]1(C)[C@@H](O)C2	none (no result: APEX1 inh, L3MBTL1 block, WRN helicase inh-1, RECQ1 inh)
O=C(O)CCCNc1cc(N2CCN(C3CCCCC3)CC2)c2noc3c2c1C(=O)c1ccccc1-3	none (no result: APEX1 inh, L3MBTL1 block, WRN helicase inh-1, RECQ1 inh) | WRN helicase inh-2 6.8µM | TO displacement inactive | BLM helicase inh-2 6.1µM
COc1cc(/C=N/Nc2nnc3c(n2)[nH]c2ccccc23)ccc1O	WRN helicase inh-1 inconclusive | WRN helicase inh-2 inconclusive | TO displacement inactive | BLM helicase inh-2 inconclusive
CCCc1cc(CN2CCOCC2)c(O)c(CN2CCOCC2)c1O	WRN helicase inh-1 18µM (no result: APEX1 inh, L3MBTL1 block, BLM helicase inh-1, RECQ1 inh) | WRN helicase inh-2 inactive | TO displacement inactive | BLM helicase inh-2 inactive
Cn1c2cc(B(O)O)sc2c2cnn(Cc3c(F)cccc3Cl)c(=O)c21	APEX1 inh inconclusive (no result: WRN helicase inh-1, BLM helicase inh-1, RECQ1 inh)
C=CS(=O)(=O)c1sc(Cl)c(N2CCOCC2)c1[N+](=O)[O-]	WRN helicase inh-1 31.6µM | WRN helicase inh-2 13.6µM | TO displacement inactive | BLM helicase inh-2 3.41µM
COC(=O)c1c(NC(=O)CCCOc2ccc(C)cc2)sc2c1C(C(=O)OC)CC2 (stereo unspecified)	none (no result: APEX1 inh, L3MBTL1 block, WRN helicase inh-1, RECQ1 inh) | WRN helicase inh-2 inactive | TO displacement 24µM | BLM helicase inh-2 inconclusive
COC(=O)c1c(NC(=O)CCCOc2cccc(C)c2)sc2c1C(C(=O)OC)CC2 (stereo unspecified)	none (no result: APEX1 inh, L3MBTL1 block, WRN helicase inh-1, RECQ1 inh) | WRN helicase inh-2 inactive | TO displacement inactive | BLM helicase inh-2 inconclusive
N#CCC(=O)Nc1ccc(C(=O)OCC(=O)NNC(=O)c2ccc(Cl)cc2)cc1	WRN helicase inh-1 inconclusive (no result: BLM helicase inh-1, RECQ1 inh) | WRN helicase inh-2 inconclusive | TO displacement 30.4µM | BLM helicase inh-2 inconclusive
CC1=C(SCc2ccccc2)C(=O)c2ccccc2C1=O	WRN helicase inh-1 inconclusive (no result: APEX1 inh, L3MBTL1 block, BLM helicase inh-1, RECQ1 inh) | WRN helicase inh-2 inconclusive | TO displacement inconclusive | BLM helicase inh-2 24µM
Cc1ccc(N=Cc2cc(Cc3ccccc3Cl)cc([N+](=O)[O-])c2O)c(O)c1	WRN helicase inh-1 28µM, BLM helicase inh-1 16µM, RECQ1 inh inconclusive (no result: L3MBTL1 block) | WRN helicase inh-2 24µM | TO displacement inconclusive | BLM helicase inh-2 22µM
COC(=O)C1=C(C)N(Cc2ccccc2)C(=NCC2CC2)N[C@H]1c1ccc(Br)cc1	none (no result: L3MBTL1 block, WRN helicase inh-1, RECQ1 inh)
COc1ccc(-n2c(O)c(/C=N/NS(=O)(=O)c3ccc(C)c([N+](=O)[O-])c3)c3ccccc3c2=O)cc1OC	WRN helicase inh-1 inconclusive | WRN helicase inh-2 19µM | TO displacement inactive | BLM helicase inh-2 22µM
CCCCCn1c(=O)[nH]c2cc(C(=O)Nc3ccc(F)c(F)c3)ccc2c1=O	none (no result: APEX1 inh, L3MBTL1 block, WRN helicase inh-1, RECQ1 inh)
C/C(=N\NC(=O)c1ccccc1O)C1C(=O)c2ccccc2C1=O	none (no result: L3MBTL1 block)
CCc1nnc(NC(=O)c2sc3nc4cc(C)ccc4cc3c2N)s1	WRN helicase inh-1 11µM | WRN helicase inh-2 6.8µM | TO displacement 22µM | BLM helicase inh-2 inconclusive
Cn1c(SCc2ccc(F)cc2)nc2ccc(C(=O)NCc3ccccc3)cc21	none (no result: APEX1 inh, L3MBTL1 block, WRN helicase inh-1, RECQ1 inh)
Cn1cnc([N+](=O)[O-])c1S(=O)(=O)Oc1cccc2ccccc12	none (no result: APEX1 inh, L3MBTL1 block, BLM helicase inh-1, RECQ1 inh) | WRN helicase inh-2 inconclusive | TO displacement inactive | BLM helicase inh-2 inconclusive
Cc1ccc(NN2C(=O)C=C(c3ccccc3)C2=O)cc1	WRN helicase inh-1 inconclusive | WRN helicase inh-2 inactive | TO displacement inactive | BLM helicase inh-2 inactive
Cc1cccc(CNC(=O)c2cnc3c(-c4cccc(C)c4)c(C)nn3c2C)c1	none (no result: APEX1 inh, L3MBTL1 block, WRN helicase inh-1, RECQ1 inh)
C/C(=N/NC(=O)c1cc2ccccc2cc1O)C1C(=O)c2ccccc2C1=O	APEX1 inh inconclusive, WRN helicase inh-1 45µM, BLM helicase inh-1 28µM, RECQ1 inh inconclusive (no result: L3MBTL1 block) | WRN helicase inh-2 15µM | TO displacement 3.4µM | BLM helicase inh-2 15µM
